Laboratory results taken from PubChem BioAssay (EPA / NIEHS).
Calls of active or inactive are those of the source. The calls were made as follows: active = hit-call score of the fitted dose curve at least 0.9, where 1 is the maximum; inactive = score below 0.9.

test: ATG_PXRE_CIS: Attagene CIS-FACTORIAL HepG2 Assay for human Pregnane X Receptor Element (PXRE) (AID 2282957); conditions: HepG2 Attagene CIS-FACTORIAL PXRE reporter, mRNA; actives raise or lower the signal
Method in brief: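 Reporter transcripts under endogenous PXR-responsive cis-regulation quantified from total RNA of transfected HepG2 cells 24 h post-dosing, via RT-PCR with fluorescent primer extension and capillary electrophoresis. Gain or loss of signal fitted against DMSO baseline.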

SMILES | outcome | AC50
Nc1nc(N)c2nc(CNc3ccc(C(=O)N[C@@H](CCC(=O)O)C(=O)O)cc3)cnc2n1 | inactive | 
COc1cc(S(=O)(=O)O)c(C)cc1N=Nc1c(O)ccc2cc(S(=O)(=O)O)ccc12 | inactive | 
CN1CCN(Cc2cc(-c3ccc4[nH]c(=O)oc4c3)co2)[C@@H](c2ccc(F)cc2)C1 |  | 8.51 µM (active)
FC(F)(F)C(F)(F)C(F)(F)C(F)(F)C(F)(F)C(F)(F)CCI | inactive | 
Cc1nc(C)nc(N2C[C@@H](C)N(c3ccnc([C@@H](C)O)n3)[C@@H](C)C2)n1 | inactive | 
NS(=O)(=O)c1cc2c(cc1Cl)NCNS2(=O)=O | inactive | 
Cc1c(C(=O)O)c(O)cc2c1C(=O)c1c(O)c([C@@H]3O[C@H](CO)[C@@H](O)[C@H](O)[C@H]3O)c(O)c(O)c1C2=O |  | 53.9 µM (active)
Cc1cc(NC(=O)C(=O)O)cc(C)c1Oc1ccc(O)c2c1CCC2 | inactive | 
O=C(O)Cc1ccccc1Nc1c(Cl)cccc1Cl |  | 25.8 µM (active)
O=c1[nH]cc(F)c(=O)[nH]1 | inactive | 

test: ATG_PPRE_CIS: Attagene CIS-FACTORIAL HepG2 Assay for human Peroxisome Proliferator-activated Response Element (PPRE) (AID 2282958); conditions: HepG2 PPRE cis-element reporter, Attagene transcription factor profiling; actives raise or lower the signal
Method in brief: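 Measured endpoint: PPRE-controlled reporter mRNA, detected by RT-PCR and capillary electrophoresis fluorescence, from transiently transfected HepG2 cells 24 h after dosing. Curves fitted in both directions using DMSO baseline.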

SMILES | outcome
COc1cc(-c2nc(NC(=O)c3cc4cc(C)cc(C)c4n3CC(=O)O)sc2CCC2CCCCC2)c(OC)cc1Cl | inactive
CCCCCCCCCCCC(=O)OC | inactive
COCCOCCOC | inactive
CCOC(=O)C(C)(C)Oc1ccc(Cl)cc1 | inactive
CC(CO)OC(C)CO (centres undefined) (tested in a mixture with another compound) | inactive
CCc1c(C(=O)NN2CCCCC2)nn(-c2ccc(Cl)cc2Cl)c1-c1ccc(Br)cc1 | inactive
CNC(=O)[C@H]1O[C@@H](n2cnc3c(NCc4cc(Cl)ccc4OCc4cc(C)no4)ncnc32)[C@H](O)[C@@H]1N | inactive
C[Si]1(C)O[Si](C)(C)O[Si](C)(C)O[Si](C)(C)O1 | inactive
O=C(O)CCCCC(=O)O | inactive
CN[C@H]1CC[C@@H](c2ccc(Cl)c(Cl)c2)c2ccc(S(N)(=O)=O)cc21 | inactive
Cc1cc(=O)[nH]c(=S)[nH]1 | inactive
Cc1nc(-c2ccc3c(c2)CCN(CCC2CCC(NC(=O)/C=C/c4ccc(F)cc4)CC2)CC3)no1 (centres undefined) | inactive
Cc1ccc(Cl)cc1 | inactive
NC(=O)Cn1c(=O)cc(CCN2CCN(c3nccc4sccc34)CC2)c2ccc(F)cc21 | inactive
Cc1ccccc1Cl | inactive
COc1cc(/C=C/C(=O)CC(=O)/C=C/c2ccc(O)c(OC)c2)ccc1O | inactive
COc1cc(S(=O)(=O)O)c(C)cc1N=Nc1c(O)ccc2cc(S(=O)(=O)O)ccc12 | inactive
FC(F)(F)C(F)(F)C(F)(F)C(F)(F)C(F)(F)C(F)(F)CCI | inactive
Cc1c(C(=O)O)c(O)cc2c1C(=O)c1c(O)c([C@@H]3O[C@H](CO)[C@@H](O)[C@H](O)[C@H]3O)c(O)c(O)c1C2=O | inactive
O=C(O)Cc1ccccc1Nc1c(Cl)cccc1Cl | inactive
O=c1[nH]cc(F)c(=O)[nH]1 | inactive

test: ATG_RORE_CIS: Attagene CIS-FACTORIAL HepG2 Assay for human RAR-related Orphan Receptor Element (RORE) (AID 2282959); conditions: HepG2 Attagene cis-factorial RORE reporter, mRNA; actives raise or lower the signal
Method in brief: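 Transiently transfected HepG2 reporter cells were treated 24 h. Reporter transcripts were detected by RT-PCR and capillary electrophoresis, with bidirectional fitting against DMSO.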

SMILES | AC50 | outcome
COc1cc(-c2nc(NC(=O)c3cc4cc(C)cc(C)c4n3CC(=O)O)sc2CCC2CCCCC2)c(OC)cc1Cl | 10.4 µM (active) | 
CCCCCCCCCCCC(=O)OC |  | inactive
COCCOCCOC |  | inactive
CCCCCCCCCCO |  | inactive
CCOC(=O)C(C)(C)Oc1ccc(Cl)cc1 |  | inactive
CC(CO)OC(C)CO (centres undefined) (tested in a mixture with another compound) |  | inactive
CCc1c(C(=O)NN2CCCCC2)nn(-c2ccc(Cl)cc2Cl)c1-c1ccc(Br)cc1 |  | inactive
CNC(=O)[C@H]1O[C@@H](n2cnc3c(NCc4cc(Cl)ccc4OCc4cc(C)no4)ncnc32)[C@H](O)[C@@H]1N |  | inactive
C[Si]1(C)O[Si](C)(C)O[Si](C)(C)O[Si](C)(C)O1 |  | inactive
CCCCc1ccc2c(n1)[C@@H](c1ccc(OC)cc1C[C@H](C)C(=O)O)[C@H](C(=O)O)[C@H]2c1ccc2c(c1)OCO2 |  | inactive
O=C(O)CCCCC(=O)O |  | inactive
CCCCN(CCCC)CCCC |  | inactive
CN[C@H]1CC[C@@H](c2ccc(Cl)c(Cl)c2)c2ccc(S(N)(=O)=O)cc21 |  | inactive
Cc1cc(=O)[nH]c(=S)[nH]1 |  | inactive
Cc1nc(-c2ccc3c(c2)CCN(CCC2CCC(NC(=O)/C=C/c4ccc(F)cc4)CC2)CC3)no1 (centres undefined) |  | inactive
Cc1ccc(Cl)cc1 |  | inactive
NC(=O)Cn1c(=O)cc(CCN2CCN(c3nccc4sccc34)CC2)c2ccc(F)cc21 |  | inactive
Cc1ccccc1Cl |  | inactive
COc1cc(/C=C/C(=O)CC(=O)/C=C/c2ccc(O)c(OC)c2)ccc1O |  | inactive
Nc1nc(N)c2nc(CNc3ccc(C(=O)N[C@@H](CCC(=O)O)C(=O)O)cc3)cnc2n1 |  | inactive
COc1cc(S(=O)(=O)O)c(C)cc1N=Nc1c(O)ccc2cc(S(=O)(=O)O)ccc12 |  | inactive
FC(F)(F)C(F)(F)C(F)(F)C(F)(F)C(F)(F)C(F)(F)CCI |  | inactive
Cc1nc(C)nc(N2C[C@@H](C)N(c3ccnc([C@@H](C)O)n3)[C@@H](C)C2)n1 |  | inactive
NS(=O)(=O)c1cc2c(cc1Cl)NCNS2(=O)=O |  | inactive
Cc1c(C(=O)O)c(O)cc2c1C(=O)c1c(O)c([C@@H]3O[C@H](CO)[C@@H](O)[C@H](O)[C@H]3O)c(O)c(O)c1C2=O |  | inactive
Cc1cc(NC(=O)C(=O)O)cc(C)c1Oc1ccc(O)c2c1CCC2 |  | inactive
O=C(O)Cc1ccccc1Nc1c(Cl)cccc1Cl |  | inactive
O=c1[nH]cc(F)c(=O)[nH]1 |  | inactive
